This is an account of results in PubChem BioAssay (NCATS).

Structures are written as SMILES. Records with an inconclusive call do not appear. Activity calls are given as the source filed them. Calls follow the shape of the dose curve; as a rule, active = well fitted inhibition curve with a large enough effect; inconclusive = small, poorly fitted or top-dose-only effect; inactive = flat fitted curve, though single readings scatter.

For this assay, the system named is CRL-7250. The assay is described as follows: qHTS assay to identify novel small-molecules to repurpose for Merkel cell carcinoma treatment (AID 1296009). Also: nearly all actives have a fitted effect of over 60% in size. Particulars: MCC and control cell lines, CellTiter-Glo viability, 72 h; at 44.8 µM (top of the series) unless noted. In short, it runs like this:
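Cells exposed to NPC (8-point) and MIPE (11-point) compound dilutions for 72 hr at 37 degree celsius; viability read by CellTiter-Glo luminescence, normalized to no-cell and DMSO in-plate controls.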
As to `CCO/C([O-])=N/c1c[n+](N2CCOCC2)no1`, the compound was called inactive.

For the compound `CCS(=O)(=O)CCn1c([N+](=O)[O-])cnc1C`, the outcome was inactive.

On to `Cc1cc2nc3c(=O)[nH]c(=O)nc-3n(C[C@H](O)[C@H](O)[C@H](O)CO)c2cc1C`, for which the outcome is “inactive [at 17.4 µM]”.

Take `CS(=O)(=O)c1ccc([C@@H](O)[C@@H](CO)NC(=O)C(Cl)Cl)cc1`: the call was inactive.

Consider `O=c1cc(O)c(Cl)c[nH]1`, for which the outcome was inactive.

As to `CCN1CCC[C@H]1CNC(=O)c1c(O)c(Cl)cc(Cl)c1OC`, the call was inactive.

With `CCC(Cc1c(I)cc(I)c(N)c1I)C(=O)O` (stereo not given), the outcome was inactive.

`Cc1cccc(C)c1NC(=O)c1cc(S(N)(=O)=O)c(Cl)cc1O`: the outcome was inactive.

Turning to `NC(N)=NS(=O)(=O)c1ccc(N)cc1`, the call was inactive.

As for `Cc1[nH]cnc1-c1ccc(Cl)cc1`, the compound was classed as inactive.

As for `OCc1ccc(Cl)cc1Cl`, the call was inactive.

With `C[C@](N)(Cc1ccc(O)cc1)C(=O)O`, the outcome is “inactive [at 4.96 µM]”.

As to `O=C(Oc1ccccc1)c1ccccc1O`, the call was inactive.

Take `CN(C)C(=O)COC(=O)Cc1ccc(OC(=O)c2ccc(N=C(N)N)cc2)cc1`: the result was inactive.

For the compound `Cc1c(C(=O)NCCO)[n+](=O)c2ccccc2n1[O-]`, the compound was called inactive.

For `CC1(COc2ccc(CC3SC(=O)NC3=O)cc2)CCCCC1` (stereo not given), the compound was called inactive.

As for `O=C(O)CSCC(=O)NC1CCSC1=O` (stereo not given), the result was inactive.

As for `O=S(=O)(O)CCS`, the compound was classed as inactive.

For `CC(C)=CCC/C(C)=C/CO`, the compound was called inactive.

For `CC(CCc1ccccc1)NCC(O)c1ccc(O)c(C(N)=O)c1` (stereo not given), the outcome was inactive.

In the case of `O=C(CO)[C@@H](O)[C@H](O)[C@@H](O)CO`, the call was inactive.

Regarding `O=C(O)c1c(O)c(-c2ccccc2)nc2ccccc12`, the call was inactive.

Take `COc1ccc(C(=O)NCc2ccc(OCCN(C)C)cc2)cc1OC`: the outcome was inactive.

With `CC(C)c1ccc2oc3nc(N)c(C(=O)O)cc3c(=O)c2c1`, the compound was called inactive.

Consider `CC(=O)OCC(=O)[C@@]1(O)[C@H](OC(C)=O)C[C@H]2[C@@H]3CCC4=CC(=O)C=C[C@]4(C)[C@@]3(F)[C@@H](O)C[C@@]21C`, for which the result was inactive.
